Tested on: Fibrinogen (Alexa647-labelled)
Assay: Alexa647-fibrinogen binding to printed small molecules – biochemical, small-molecule microarray, 635/667 nm fluorescence, artefact control for SMM control-protein annotation, profiling panel (AID 1131);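 note: z-score merges 667 nm fluorescence with per-spot signal-to-noise over triplicate slides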
Conditions: fibrinogen-A647 binding fluorescence, higher = more signal

SMILES | composite z-score
O=C1[C@H]2[C@H]3[C@H](O)[C@H](O)CC(=NOC[C@@H](O)COCc4ccco4)[C@@H]3CC[C@H]2C(=O)N1C[C@@H]1CCCO1 | -0.652
CC(C)=NOC[C@@H](C)[C@H](OCc1ccccc1)C(C)C | -0.22
C=CC[C@@H]1C=C[C@H](ON=C(C)CCN2CCc3nc(-c4ccccc4)c(-c4ccccc4)cc3C2)[C@@H](CO)O1 | 0.727
CC(=O)OC[C@H]1OC(ON=CC[C@@H]2C=C[C@H](OC(C)=O)[C@@H](COC(C)=O)O2)[C@H](OC(C)=O)[C@@H](OC(C)=O)[C@@H]1OC(C)=O (some centres undefined) | 0.106
CON=CC[C@@H]1C=C[C@H](OC(C)=O)[C@@H](COC(C)=O)O1 | -0.146
COC(=O)CC=C[C@@H](C)[C@@H](C=NO[C@@H]1O[C@H](COC(C)=O)[C@@H](OC(C)=O)[C@H](OC(C)=O)[C@H]1OC(C)=O)OC | -0.0528
COC(=O)CC=C[C@@H](C)[C@@H](C=NO[C@H](C)c1cn([C@H](CO)Cc2ccccc2)nn1)NS(=O)(=O)c1ccc(C)cc1 | 0.951
CCOC(=O)[C@H](CC(C)C)NC(=O)CCC1CC(OC(=O)NCc2cccc3ccccc23)CC2(CCCC(COC(=O)NCC3CCCCC3)O2)O1 (some centres undefined) | 0.297
COc1cccc([C@H]2Oc3ccc(OC)cc3C(=NO[C@H](C)c3cn([C@H](CO)Cc4ccccc4)nn3)[C@@H]2O)c1 | -0.095
CCOC(=O)[C@H](Cc1ccccc1)NC(=O)CCC1CC(OC(=O)NCCc2ccc(F)cc2)CC2(CCCC(COC(=O)NCCCN3CCCC3=O)O2)O1 (some centres undefined) | 0.552
COC(=O)[C@H](C)NC(=O)CCC1CC(OC(=O)NCCc2ccc(F)cc2)CC2(CCCC(COC(=O)NCCC(C)C)O2)O1 (some centres undefined) | 0.939
O=C1C=C[C@@H](O)[C@@H]2[C@@H]3C(=O)N(c4ccc(F)cc4F)C(=O)[C@@H]3CC[C@@H]12 | 0.61
CCOC(=O)[C@H](CC(C)C)NC(=O)CCC1CC(OC(=O)NCc2cccc3ccccc23)CC2(CCCC(COC(=O)NCCCN3CCCC3=O)O2)O1 (some centres undefined) | 0.634
CCOC(=O)[C@H](CC(C)C)NC(=O)CCC1CC(OC(=O)NCc2cccc3ccccc23)CC2(CCCC(COC(=O)NCCc3ccc(Cl)cc3)O2)O1 (some centres undefined) | 0.635
CO[C@H]1COC(=O)CC=C[C@@H](C)[C@H](NS(=O)(=O)c2ccc(C)cc2)COC(=O)CCC[C@@H]1C | 0.19
CC(=O)OC[C@H]1O[C@@H](ON=C(C)CCN2CCCc3nc(C)c(C)cc32)[C@H](OC(C)=O)[C@@H](OC(C)=O)[C@@H]1OC(C)=O | 0.602
CCOC(=O)CCN1C(=O)[C@H]2[C@H]3[C@H](O)[C@H](O)CC(=NNC(=O)OCc4ccccc4)[C@@H]3CC[C@H]2C1=O | 0.986
CC=CC1=C(CO)C(=O)[C@@H]2O[C@@H]2C1=O | -0.328
O=C1[C@H]2[C@H]3[C@H](O)[C@H](O)CC(=NOCc4ccccc4)[C@H]3CC[C@H]2C(=O)N1Cc1ccc2c(c1)OCO2 | 0.632
COC(=O)CC=C[C@@H](C)[C@@H](C=NOCC[C@@H]1C=C[C@H](OC(C)=O)[C@@H](COC(C)=O)O1)OC | -0.902
O=C(NN=C1C[C@@H](O)[C@@H](O)[C@@H]2[C@@H]3C(=O)N(Cc4ccccc4)C(=O)[C@@H]3CC[C@@H]12)OCc1ccccc1 | 0.272
CO[C@H]1COC(=O)CCC[C@@H](C)[C@H](OC)COC(=O)[C@@H]2CCCN2C(=O)CC=C[C@@H]1C | -0.759
CCOC(=O)[C@H](CC(C)C)NC(=O)CCC1CC(OC(=O)NCc2ccc3c(c2)OCO3)CC2(CCCC(COC(=O)NCc3cccc(C(F)(F)F)c3)O2)O1 (some centres undefined) | -0.092
CC(C)CON=C1C[C@@H](O)[C@@H](O)[C@@H]2[C@@H]3C(=O)N(c4ccc(F)cc4F)C(=O)[C@@H]3CC[C@H]12 | 0.424
CO[C@@H]1COC(=O)CC=C[C@@H](C)[C@@H]2C=C[C@H](O)[C@@H](COC(=O)CC=C[C@H]1C)O2 | -0.616
CC(CCN1CCc2nc(-c3ccccc3)c(-c3ccccc3)cc2C1)=NOC[C@@H](O)COCc1ccco1 | 0.19
C[C@H]1CC[C@H]2C(=O)O[C@H](COc3ccc(C(C)(C)C)cc3)CN2[C@@H]1c1ccc(Br)cc1 | 0.503
CCC1=NOC(CCC2CC(OC(=O)NCc3cccc4c3OCO4)CC3(CCCC(COC(=O)NCCc4ccccc4OC)O3)O2)C1 (centres undefined) | 0.155
C=CC[C@@H]1C=C[C@H](ON=C2[C@H]3CCn4c(=O)n(-c5ccccc5)c(=O)n4[C@H]3[C@H](O)[C@@H]3O[C@H]23)[C@@H](CO)O1 | 0.626

Reference: PubChem BioAssay
